Screening data: PubChem, several laboratories
tim23-1 inh: growth inhibitors of tim23-1 mutant yeast, primary screen, luminescence, uHTS. S. cerevisiae tim23-1 growth, BacTiter-Glo luminescence, 24 h. inhibition, % at 20 µM. hit rate 1.3% among 330,000;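 active = growth inhibition of the mutant yeast at or above 50%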;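 note: temperature-sensitive mutant grown at 25 °C; plate controls were DMSO-treated mutant yeast for no effect and medium wells lacking yeast for full effect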
SKKanGAS inh: S. pyogenes SKKanGAS growth inhibitors in kanamycin, primary screen, streptokinase expression inhibitor project, SKKanGAS strain, BacTiter-Glo luminescence; 6 h; inhibition, % at 7.5 µM; hit rate 1.3% among 300,000;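 active = mean replicate score, as percent of positive control median, at least 50; inconclusive = mean below 50 but one replicate at or above 50; inactive = mean and every replicate below 50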;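 note: strain carries kanamycin resistance gene driven by streptokinase promoter and grows in 40 µg/ml kanamycin; loss of luminescence reflects streptokinase promoter inhibition or plain growth inhibition; 0% = median of DMSO wells and 100% = positive control at its reference dose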
V-ATPase pHluor: regulators of yeast V-ATPase proton pumping, primary screen, pHLuorin cytosolic pH fluorescence; S. cerevisiae; response, % at 10 µM; hit rate 0.37% among 350,000; in the data active = response mostly above about 7.3%, no sharp cut-off; inactive = mostly below about 5.4%; note: actives read high
TIM10 inh: growth inhibitors of isogenic TIM10 control yeast, primary screen, counter-screen for tim10-1 yeast inhibitor project, luminescence, uHTS | S. cerevisiae TIM10 strain growth, BacTiter-Glo luminescence, 24 h | inhibition, % at 10 µM | hit rate 1.4% among 330,000 | AID 463195, 2010;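 active = inhibition of 40% or more at the single tested concentration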;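 note: wild-type TIM10 isogenic control strain grown at permissive 25 °C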
PfHsp90 set2: growth inhibition of PfHsp90-expressing yeast, primary screen, antimalarial PfHsp90 inhibitor project, S. cerevisiae, BacTiter-Glo luminescence, single point, set 2; AID 504621, 2011; inhibition, % at 9.4 µM; BacTiter-Glo ATP, 48 h; yeast lacking PDR1 and PDR3 efflux regulators; hit rate 0.32% among 310,000;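 active = every replicate shows inhibition above about 80%, whatever the replicate mean, limit read from the data; inconclusive = mean inhibition reaches the set limit but some replicate falls short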;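 note: 0% = DMSO neutral controls and 100% = 20 µM radicicol positive controls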
tim10-1 inh: growth inhibitors of tim10-1 mutant yeast, primary screen, luminescence, uHTS | S. cerevisiae tim10-1 ts strain growth, BacTiter-Glo, 24 h | inhibition, % at 20 µM | hit rate 2.2% among 330,000 | AID 463190, 2010;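 active = inhibition of at least 40%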;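 note: mutant grown at 25 °C; 0% = DMSO wells with yeast and 100% = wells holding no yeast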
tim10-1 confirm: growth inhibitors of tim10-1 mutant yeast, confirmation, single concentration, luminescence, S. cerevisiae | shares compounds with tim10-1 inh | inhibition, % at 20 µM | S. cerevisiae tim10-1 ts strain growth, BacTiter-Glo, 24 h | hit rate 56% among 7,400;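 active = inhibition of yeast growth at or above a set limit in either of two repeat tests at 20 µM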;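 note: tim10-1 mutant grown at permissive 25 °C to find synthetic lethal compounds; 0% = DMSO yeast wells and 100% = medium wells without yeast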
TIM10 conf: growth inhibitors of wild-type TIM10 yeast, confirmation, counter-screen for tim10-1 synthetic lethality project, single concentration, luminescence, S. cerevisiae; hit rate 63% among 4,600; shares compounds with TIM10 inh; AID 463215, 2010; inhibition, % at 10 µM; S. cerevisiae tim10 strain growth, BacTiter-Glo luminescence, 24 h;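 active = inhibition of yeast growth at or above a set limit in either of two replicates at 10 µM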;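 note: this counterscreen used the strain with wild-type TIM10; 0% = yeast with DMSO and 100% = medium wells lacking yeast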
* = called active by the depositor; ? = inconclusive; · = no result shown; + = active, no number. The list is not random: actives were taken first. Their share in the collection is about 4.6%.

SMILES	tim23-1 inh	SKKanGAS inh	V-ATPase pHluor	TIM10 inh	PfHsp90 set2	tim10-1 inh	tim10-1 confirm	TIM10 conf
Cc1ccc2cc(/C=C(\C#N)C(N)=O)c(N3CCCCC3)nc2c1	32	-4	-1	46*	-3	42*	18	34*
CCCOc1ccc(CN(CCC#N)C(=S)NC(=O)c2ccccc2)cc1	42	44	4	43*	-85	48*	35*	-14
Cc1cc(NC(=O)COC(=O)C(Nc2ccc(C(F)(F)F)cc2Cl)C(C)C)no1 (stereo not drawn)	43	29	7	50*	15	53*	23	43*
O=C(Cc1cccs1)N1CCN=C1SCc1cccc(F)c1	22	8	3	-3	6	7	·	·
CC1=Nc2ccccc2/C1=C\c1nc(-c2ccccc2)oc1O	26	28	-2	45*	-20	42*	34*	35*
COc1cccc(-c2[nH]nc3c2C(c2ccc(C)o2)C(C#N)=C(N)O3)c1 (stereo not drawn)	42	-4	·	52*	·	45*	32	19
O=[N+]([O-])c1nn(-c2ccc3c(c2)OCCO3)n(O)c1=NC1CCCC1	40	11	-3	58*	·	55*	47*	41*
Cc1ccc(Sc2nc(-c3ccccc3)nnc2C(F)(F)F)cc1	28	20	0	41*	9	40*	38*	3
CN(C)CCCN(C(=O)C1COc2ccccc2O1)c1nc2cc3c(cc2s1)OCO3 (stereo not drawn)	40	-1	0	55*	-15	56*	49*	44*
NC(=O)c1ccsc1NC(=O)c1ccc2c(c1)CCCC2	50	7	-3	56*	9	46*	20	37*
CCOC(=O)CN1C(=O)C(Sc2n[nH]c(-c3ccccc3)n2)CCc2ccccc21 (stereo not drawn)	14	-4	2	17	-32	23	·	·
O=C(c1ccc(Cl)cc1[N+](=O)[O-])N(Cc1ccccc1)Cc1ccccc1	22	9	·	8	·	4	·	·
O=S(=O)(c1ccc(Oc2ncnc3scc(-c4ccccc4)c23)cc1)N1CCOCC1	32	4	4	9	-30	29	·	·
Cc1ccc(C(=O)C(c2ccccc2)N2Cc3ccccc3C2=N)cc1 (stereo not drawn)	29	?	3	36	-21	35	·	·
O=C(Nc1cc(Sc2ccccn2)cc([N+](=O)[O-])c1)c1cccc(Cl)c1	38	14	-2	54*	-12	42*	34*	-1
CCOC(=O)C1CCCN(Cc2ccc(OC)c(OCc3ccccc3)c2)C1 (stereo not drawn)	-5	7	-4	2	1	17	·	·
c1ccc(-c2nnc(N3CCN(c4ccccn4)CC3)c3ccccc23)cc1	33	16	0	41*	·	52*	29	8
Cc1cc(Cl)ccc1NC(=S)NCCC(c1ccccc1)c1ccccc1	12	66*	3	30	-25	40*	15	·
CCN1CCN(CC(=O)n2c3c(c4ccccc42)CC(C)CC3)CC1 (stereo not drawn)	9	9	6	-4	-20	18	·	·
O=C(c1cccc(COc2ccc(Cl)cc2Cl)c1)N1CCN(c2ccccn2)CC1	30	53*	0	33	11	42*	23	·
O=C(O)c1cccc(N/N=C/c2cn(-c3ccccc3)nc2-c2cccs2)c1	10	2	-2	61*	-23	47*	59*	65*
Cc1ccc(S(=O)(=O)N2C[C@H]3C(=O)C[C@@H](c4ccccc4)N(S(=O)(=O)c4ccc(C)cc4)[C@H]3C[C@H]2c2ccc(Cl)cc2)cc1	·	·	-1	·	·	·	·	·
CCN1/C(=C/C=C/c2oc3ccc(-c4ccccc4)cc3[n+]2CC)Oc2ccc(-c3ccccc3)cc21	-54	93*	+	63*	55	61*	-6	42*
N#CC1(C#N)[C@@H](C(=O)C23CC4CC(CC(C4)C2)C3)C12CCOCC2	31	-5	1	44*	15	57*	48*	-6
Cc1ccccc1NC1=C/C(=N\S(=O)(=O)c2cccs2)c2ccccc2C1=O	23	90*	1	67*	-14	82*	77*	54*
SMILES	tim23-1 inh	SKKanGAS inh	V-ATPase pHluor	TIM10 inh	PfHsp90 set2	tim10-1 inh	tim10-1 confirm	TIM10 conf
COc1cc(OC)cc(-c2sc3ccc(OC)cc3c2C#CC2(N)CCCCC2)c1	12	·	4	45*	-2	44*	18	26
C[C@H](CO)N1C[C@H](C)[C@@H](CN(C)S(=O)(=O)c2ccccc2)Oc2c(NC(=O)Nc3ccc4c(c3)OCO4)cccc2C1=O	-2	·	2	10	-8	-12	·	·
CCOc1c(OC(C)=O)ccc(/C=C2\N=C(SCC)SC2=O)c1[N+](=O)[O-]	37	-3	0	45*	21	50*	46*	31*
O=c1cc(-c2cccs2)oc2ccc(Cl)cc12	34	0	4	6	-28	25	·	·
N#Cc1nc(-c2ccco2)oc1N1CCCC1	6	-10	-2	-13	-32	15	·	·
O=C(NN=Cc1c(O)ccc2ccccc12)c1ccc2c(c1)OCO2	6	·	-3	-11	1	6	·	·
O=C(Cn1c2ccccc2c2nc3n(c(=O)c21)CCS3)Nc1ccccc1C(F)(F)F	25	2	1	8	11	21	·	·
COc1ccc(S(=O)(=O)/N=C2\C=C(Nc3ccc(O)cc3)C(=O)c3ccccc32)cc1	41	103*	0	52*	-4	67*	62*	81*
O=C1Nc2ccccc2SC1=Cc1ccccc1	·	·	-4	·	·	·	·	·
O=C(NC1CCCC1)c1cccc(Oc2ccccc2)c1	38	-5	-3	42*	-14	46*	26	32*
F[B-](F)(F)c1cc2ccccc2s1	·	·	2	·	-2	·	·	·
CCN(CC)C(=O)c1ccc(Oc2ccc([N+](=O)[O-])cc2Cl)cc1	20	3	-1	18	-39	38	·	·
COc1ccc(S(=O)(=O)NNc2nc(C)cc(C)n2)cc1Br	14	-4	-1	-5	16	-3	·	·
Cc1c(OCC(=O)NCCN2CCOCC2)ccc2c(-c3ccccc3)cc(=O)oc12	13	-4	1	7	-2	31	·	·
Cc1nc2ccccc2c(=O)n1NC(=O)c1cccc([N+](=O)[O-])c1	16	4	0	7	1	3	·	·
